The panel holds about 83,000 compounds, 20% with a hit somewhere; the sample as a whole holds those more often.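 Activity criterion: percent growth below 10, measured after cells in 96-well plates were exposed to a single compound concentration for 48 hours.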 Values without a mark were called inactive. Active and inactive are the calls of the source.

The subject of the first assay is IGROV1 ovarian. Kind of assay: NCI-60 one-dose screen, 48 h (100 = growth as untreated, 0 = no growth, -100 = all killed). The following applies: 10 µM.
As to `COc1cc(/C=C/C(=O)c2ccc(C(F)(F)F)cc2)ccc1Oc1nc(Nc2ccc(F)cc2)nc(N(C)C)n1`, the growth is 91.4%.

For `Cc1ccc(/C=C/C(=O)c2ccc(NC(=O)CSc3nnc(-c4c[nH]c5ccccc45)n3-c3ccccc3)cc2)c(C)c1`, the growth was 66.8%.

Take `N#Cc1c(-c2ccc(Cl)cc2)cc(-c2ccccc2)nc1OCc1ccccc1`: the growth was 87%.

As for `Nc1nnc(-c2c[nH]c3ncccc23)c(-c2c[nH]c3ccc(Br)cc23)n1`, the growth is 25.7%.

For the compound `C/C(=C\c1ccc(O)cc1O)c1ccc2ccc(O)cc2[o+]1`, the growth is 47.8%.

`CCCCOc1ccc(Nc2nc3ccccc3nc2Nc2ccc(OCCCC)cc2)cc1`: the growth is 108%.

Regarding `COc1ccc(/C=N/N=C(\C)c2ccc3c(c2)Nc2ccccc2S3)cc1O`, the growth is 70.1%.

For the compound `O=C(CSc1nnc(-c2c[nH]c3ccccc23)n1-c1ccccc1)c1ccc(Br)cc1`, the growth was 64.1%.

Turning to `COC(=O)c1c(C(=O)OC)c2n(c1C)[C@@H]([C@@H](C)[C@H]1CC[C@H]3[C@@H]4CCC5=CC(=O)CC[C@]5(C)[C@H]4CC[C@]13C)SC2`, the growth is 75.9%.

Take `COc1ccc(C(=O)/C=C/c2cc(C(F)(F)F)cc(C(F)(F)F)c2)cc1S(N)(=O)=O`: the growth is -69% (active).

As for `O/N=C(\CSc1nnc(-c2c[nH]c3ccccc23)n1-c1ccccc1)c1ccc(Br)cc1`, the growth is -65.4% (active).

As to `CC(=O)Oc1ccccc1C(=O)Oc1ccc(C(=O)/C=C/c2ccncc2)cc1`, the growth is 22.3%.

Take `O=S(=O)(Nc1ncccn1)c1ccc(-n2c(-c3ccc(Br)cc3)nc(-c3ccccc3)c2-c2ccccc2)cc1`: the growth was 51.6%.

Consider `CC1(c2ccccc2)NC(=O)N(CC(=O)Nc2ccc(C(=O)/C=C/C=C/c3ccccc3)cc2)C1=O` (stereo unspecified), for which the growth is 86.5%.

For `COc1cc(C2CC(c3ccc(C)cc3)=Nc3c(N)nc(N)nc3N2)ccc1Oc1nc(Nc2ccc(F)cc2)nc(N(C)C)n1` (stereo unspecified), the growth is 53.8%.

Regarding `O=C(Nc1cccc(C(F)(F)F)c1)c1cncc(C#Cc2cnc3ccc(N4CCOCC4)nn23)c1`, the growth is 1.76% (active).

Regarding `C#CCNC(=O)CCC(=O)OC[C@]12CC[C@@H](C(=C)C)[C@@H]1C1CC[C@@H]3[C@@]4(C)CCCNC(C)(C)[C@@H]4CC[C@@]3(C)[C@]1(C)CC2` (stereo partly specified), the growth is -3.31% (active).

With `COc1ccc2[nH]cc(/C=N/Nc3ccc(Br)cn3)c2c1`, the growth was 10.3%.

Turning to `[2H]C([2H])([2H])Oc1ccc2ncc(C#Cc3cncc(C(=O)Nc4ccc(CN5CCN(C)CC5)c(C(F)(F)F)c4)c3)n2n1`, the growth was -62.5% (active).

`COc1ccc(CN2[C@H](C(=O)NCc3ccc(C(=O)NO)cc3)Cc3c([nH]c4ccccc34)[C@H]2C2CC2)cc1`: the growth is 50.5%.

With `CN(C)c1ccc(/C=C/c2nc3ccccc3c(=O)n2CC(=O)Nc2ccccc2)cc1`, the growth is 76.2%.

The next assay concerns OVCAR-3 ovarian. The assay is described as above. To be noted: 10 µM.
In the case of `COc1cc(/C=C/C(=O)c2ccc(C(F)(F)F)cc2)ccc1Oc1nc(Nc2ccc(F)cc2)nc(N(C)C)n1`, the growth was 79.6%.

For `Cc1ccc(/C=C/C(=O)c2ccc(NC(=O)CSc3nnc(-c4c[nH]c5ccccc45)n3-c3ccccc3)cc2)c(C)c1`, the growth was 32%.

As to `COc1ccc(/C=C/C(=O)c2ccc(S(=O)(=O)NCCNc3nc(Nc4ccc(F)cc4)nc(N(C)C)n3)cc2)cc1`, the growth was 15.7%.

For the compound `N#Cc1c(-c2ccc(Cl)cc2)cc(-c2ccccc2)nc1OCc1ccccc1`, the growth is 97.9%.

For `Nc1nnc(-c2c[nH]c3ncccc23)c(-c2c[nH]c3ccc(Br)cc23)n1`, the growth is 52.6%.

In the case of `CC(=O)OC[C@@]1(C)C2CC[C@]3(C)C(CC=C4C5CC(C)(C)CC[C@]5(C(=O)Nc5ccccc5)CC[C@]43C)[C@@]2(C)C[C@@H](OC(C)=O)[C@@H]1OC(C)=O` (stereo partly specified), the growth is 38.9%.

Take `O=C(CSc1nnc(-c2c[nH]c3ccccc23)n1-c1ccccc1)Nc1ccc(C(=O)/C=C/c2cccc([N+](=O)[O-])c2)cc1`: the growth was 103%.

In the case of `C/C(=C\c1ccc(O)cc1O)c1ccc2ccc(O)cc2[o+]1`, the growth was 28.7%.

For `CCCCOc1ccc(Nc2nc3ccccc3nc2Nc2ccc(OCCCC)cc2)cc1`, the growth is 68.9%.

`Nc1nc(Nc2ccc(Cl)cc2)nn1Cc1cccc(Br)c1`: the growth was 47.7%.

`COc1ccc(/C=N/N=C(\C)c2ccc3c(c2)Nc2ccccc2S3)cc1O`: the growth was 72.8%.

In the case of `O=C(CSc1nnc(-c2c[nH]c3ccccc23)n1-c1ccccc1)c1ccc(Br)cc1`, the growth is 42.5%.

Turning to `COC(=O)c1c(C(=O)OC)c2n(c1C)[C@@H]([C@@H](C)[C@H]1CC[C@H]3[C@@H]4CCC5=CC(=O)CC[C@]5(C)[C@H]4CC[C@]13C)SC2`, the growth is 51.4%.

Take `COc1ccc(C(=O)/C=C/c2cc(C(F)(F)F)cc(C(F)(F)F)c2)cc1S(N)(=O)=O`: the growth is -88.6% (active).

On to `CCCn1c(O)c(N=Nc2nc(-c3cc4ccccc4oc3=O)cs2)c2cc(Br)ccc21`, for which the growth is 100%.

With `O/N=C(\CSc1nnc(-c2c[nH]c3ccccc23)n1-c1ccccc1)c1ccc(Br)cc1`, the growth is 0.699% (active).

`CC(=O)C1=C(C)NC(SCC(=O)Nc2ccc(S(=O)(=O)Nc3cc(C)on3)cc2)=NC1c1ccccc1` (stereo unspecified): the growth was 107%.

Regarding `O=S(=O)(Nc1ncccn1)c1ccc(-n2c(-c3ccc(Br)cc3)nc(-c3ccccc3)c2-c2ccccc2)cc1`, the growth is 48.2%.

`COc1ccc(-c2cc(C(=O)N=Nc3c(O)[nH]c4ccc(Br)cc34)c3ccccc3n2)cc1`: the growth was 8.75% (active).

As to `CCOC(=O)CNC(=O)CN(Cc1ccccc1)C(=O)[C@@]1(C)CCC[C@]2(C)[C@H]3CC4C(C(C)C)=C[C@]3(CC[C@H]21)[C@@H]1C(=O)CCC(=O)[C@H]41`, the growth is 61.1%.

With `CC1(c2ccccc2)NC(=O)N(CC(=O)Nc2ccc(C(=O)/C=C/C=C/c3ccccc3)cc2)C1=O` (stereo unspecified), the growth was 47.1%.

As for `COc1ccc(-c2cc(-c3cc(C(=O)c4ccccc4)n4ccc(C)cc34)nc(N)c2C#N)cc1`, the growth was 60.5%.

With `COc1cc(C2CC(c3ccc(C)cc3)=Nc3c(N)nc(N)nc3N2)ccc1Oc1nc(Nc2ccc(F)cc2)nc(N(C)C)n1` (stereo unspecified), the growth was 56.2%.

On to `O=C(Nc1cccc(C(F)(F)F)c1)c1cncc(C#Cc2cnc3ccc(N4CCOCC4)nn23)c1`, for which the growth is -23.6% (active).

As for `CN(C(=O)c1ccc(C(F)(F)F)cc1C(F)(F)F)c1sc2c(c1C#N)CCC(=O)C2`, the growth was 29.7%.

Take `COc1ccc2[nH]cc(/C=N/Nc3ccc(Br)cn3)c2c1`: the growth was 31.1%.

Take `[2H]C([2H])([2H])Oc1ccc2ncc(C#Cc3cncc(C(=O)Nc4ccc(CN5CCN(C)CC5)c(C(F)(F)F)c4)c3)n2n1`: the growth was -78.8% (active).

As for `O=c1cc(-c2ccccc2)oc2cc(OCCCCNCc3ccccc3)cc(O)c12`, the growth is 64.3%.

With `O=c1[nH]c2ccccc2cc1CSc1ccc(Nc2nccc(-c3ccc(C(F)(F)F)cc3)n2)cc1`, the growth was -61.1% (active).

With `CN(C)c1ccc(/C=C/c2nc3ccccc3c(=O)n2CC(=O)Nc2ccccc2)cc1`, the growth is 26.4%.

(Values after PubChem BioAssay (NCI).)
